Several values for one entry are separate records, joined by “and”; a condition that tells them apart may be missing. Equal values may be shown once. Some structures have more than one record in an assay (separate samples or runs), and their calls can disagree. Activity calls are given as the source filed them. How the source made its calls: active means hit-call score of the fitted dose curve at least 0.9, where 1 is the maximum; inactive means score below 0.9.
Experiments:
[1] = ATG_CRE_CIS: Attagene CIS-FACTORIAL HepG2 Assay for human cAMP Responsive Element (CRE) binding protein 3 (AID 2282926); conditions: HepG2 CRE cis-reporter, Attagene multiplexed mRNA; actives raise or lower the signal
Summary of the method: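 We dosed HepG2 cells bearing multiple cis-promoter reporter units for 24 h and measured reporter mRNA by RT-PCR with capillary electrophoresis detection. Bidirectional concentration-response fitting used DMSO as negative control.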

[2] = target: CCAAT/enhancer-binding protein beta (Homo sapiens) (UniProt P17676); assay: ATG_C_EBP_CIS: Attagene CIS-FACTORIAL HepG2 Assay for human CCAAT/Enhancer Binding Protein (C/EBP) beta (AID 2282927); conditions: HepG2 Attagene cis-factorial transcription factor reporter; actives raise or lower the signal
Chain of CCAAT/enhancer-binding protein beta (Homo sapiens) (P17676 whole entry, looked up): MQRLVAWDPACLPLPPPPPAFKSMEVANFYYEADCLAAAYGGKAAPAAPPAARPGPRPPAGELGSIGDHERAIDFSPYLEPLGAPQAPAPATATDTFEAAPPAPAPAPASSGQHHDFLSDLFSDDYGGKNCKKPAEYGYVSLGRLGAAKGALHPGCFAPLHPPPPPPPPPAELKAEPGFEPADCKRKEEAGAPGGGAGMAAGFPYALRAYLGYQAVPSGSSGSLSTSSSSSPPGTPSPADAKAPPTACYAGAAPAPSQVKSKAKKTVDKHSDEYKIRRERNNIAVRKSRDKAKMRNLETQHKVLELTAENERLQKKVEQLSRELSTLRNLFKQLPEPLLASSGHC
Summary of the method: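 Changes in reporter mRNA, rather than exogenous chimeric receptor activity, reflect native C/EBP signalling in transfected HepG2 cells dosed for 24 h; transcripts are detected by RT-PCR and capillary electrophoresis.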

[3] = ATG_CMV_CIS: Attagene CIS-FACTORIAL HepG2 Assay for human CMV (Internal Marker) (AID 2282928); conditions: HepG2 CMV promoter reporter, transcription factor profiling; actives raise or lower the signal;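 further: endpoint acts as a background internal control marker rather than a target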
Summary of the method: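 Endogenous transcription factor activity read in HepG2 via transfected cis-promoter reporter units. After 24 h dosing, reporter mRNA measured by RT-PCR/capillary electrophoresis; gain or loss of signal fit relative to DMSO.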

[4] = ATG_DR4_LXR_CIS: Attagene CIS-FACTORIAL HepG2 Assay for human Liver X Receptor (LXR), DR4 submotif (AID 2282929); conditions: HepG2 Attagene DR4 cis-reporter, mRNA transcription; actives raise or lower the signal
Summary of the method: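 Endogenous factor activity at a DR4 cis-element is read as reporter mRNA in transiently transfected HepG2 cells. Exposure lasts 24 h; transcripts are amplified, fluorescently labelled and sized by capillary electrophoresis, with DMSO as baseline.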

[5] = target: Aryl hydrocarbon receptor (Homo sapiens) (UniProt P35869); assay: ATG_Ahr_CIS: Attagene CIS-FACTORIAL HepG2 Assay for human Aryl Hydrocarbon Receptor (Ahr) (AID 2282930); conditions: HepG2 AhR cis-factorial reporter transcription; actives raise or lower the signal
Chain of Aryl hydrocarbon receptor (Homo sapiens) (P35869 whole entry, looked up): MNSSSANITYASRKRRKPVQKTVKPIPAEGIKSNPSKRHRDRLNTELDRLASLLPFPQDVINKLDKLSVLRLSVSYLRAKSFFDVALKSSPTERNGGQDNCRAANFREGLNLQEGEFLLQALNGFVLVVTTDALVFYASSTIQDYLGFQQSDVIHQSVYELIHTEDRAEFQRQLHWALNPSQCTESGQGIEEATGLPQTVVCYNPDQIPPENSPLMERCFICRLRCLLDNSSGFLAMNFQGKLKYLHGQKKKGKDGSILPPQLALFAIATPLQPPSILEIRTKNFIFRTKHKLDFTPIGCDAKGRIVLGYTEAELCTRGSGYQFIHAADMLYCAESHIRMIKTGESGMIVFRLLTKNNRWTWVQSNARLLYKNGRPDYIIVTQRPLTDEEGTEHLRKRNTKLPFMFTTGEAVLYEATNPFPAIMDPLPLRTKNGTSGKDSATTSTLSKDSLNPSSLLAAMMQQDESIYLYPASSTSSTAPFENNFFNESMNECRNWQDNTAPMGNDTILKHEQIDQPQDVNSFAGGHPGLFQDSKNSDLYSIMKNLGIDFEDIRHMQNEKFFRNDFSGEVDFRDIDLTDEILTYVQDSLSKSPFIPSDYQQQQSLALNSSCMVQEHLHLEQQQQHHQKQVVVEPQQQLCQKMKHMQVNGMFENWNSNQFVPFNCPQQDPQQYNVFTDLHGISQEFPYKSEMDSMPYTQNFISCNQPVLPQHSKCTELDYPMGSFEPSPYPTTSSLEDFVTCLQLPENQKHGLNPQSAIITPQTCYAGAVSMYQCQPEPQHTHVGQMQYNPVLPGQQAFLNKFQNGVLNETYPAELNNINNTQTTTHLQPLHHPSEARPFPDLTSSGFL
Summary of the method: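 HepG2, transient MRTU (cis) transfection, 24 h exposure. RNA → cDNA → PCR → 6-FAM primer extension → HpaI 2 h 37 C → CE. Fit: bidirectional, DMSO baseline.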

[6] = ATG_AP_1_CIS: Attagene CIS-FACTORIAL HepG2 Assay for human Activator Protein 1 (AP-1) (AID 2282931); conditions: HepG2 Attagene cis-factorial AP-1 reporter mRNA; actives raise or lower the signal
Summary of the method: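 Fluorescence of labelled PCR fragments separated by capillary electrophoresis gives reporter mRNA levels. HepG2 with transfected cis-regulated reporter units, 24 h exposure; DMSO serves as baseline for bidirectional curve fits.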

[7] = ATG_AP_2_CIS: Attagene CIS-FACTORIAL HepG2 Assay for human Activator Protein 2 (AP-2) (AID 2282932); conditions: HepG2 AP-2 cis-reporter, Attagene transcription factor profiling; actives raise or lower the signal
Summary of the method: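 Step one: transient transfection of HepG2 with reporter transcription units. Step two: 24 h chemical exposure. Step three: RNA extraction, RT-PCR, labelled fragment analysis by capillary electrophoresis; DMSO serves as baseline.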

[8] = ATG_BRE_CIS: Attagene CIS-FACTORIAL HepG2 Assay for human Bone Morphogenetic Protein (BMP) Response Element (BRE) (AID 2282933); conditions: HepG2 BMP response element reporter, Attagene transcription factor profiling; actives raise or lower the signal
Summary of the method: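 A HepG2 multiplex reporter system measured inducible reporter mRNA 24 h post-dosing. Detection: RT-PCR, 6-FAM primer extension, HpaI digestion, capillary electrophoresis. Activity fitted bidirectionally relative to DMSO.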

[9] = target: Retinoic acid receptor alpha (Homo sapiens) (UniProt P10276); assay: ATG_DR5_RAR_CIS: Attagene CIS-FACTORIAL HepG2 Assay for human Retinoic Acid Receptor Alpha (RARE), DR5 submotif (AID 2282934); conditions: HepG2 Attagene cis-factorial RARE DR5 reporter, mRNA; actives raise or lower the signal
Chain of Retinoic acid receptor alpha (Homo sapiens) (P10276 whole entry, looked up): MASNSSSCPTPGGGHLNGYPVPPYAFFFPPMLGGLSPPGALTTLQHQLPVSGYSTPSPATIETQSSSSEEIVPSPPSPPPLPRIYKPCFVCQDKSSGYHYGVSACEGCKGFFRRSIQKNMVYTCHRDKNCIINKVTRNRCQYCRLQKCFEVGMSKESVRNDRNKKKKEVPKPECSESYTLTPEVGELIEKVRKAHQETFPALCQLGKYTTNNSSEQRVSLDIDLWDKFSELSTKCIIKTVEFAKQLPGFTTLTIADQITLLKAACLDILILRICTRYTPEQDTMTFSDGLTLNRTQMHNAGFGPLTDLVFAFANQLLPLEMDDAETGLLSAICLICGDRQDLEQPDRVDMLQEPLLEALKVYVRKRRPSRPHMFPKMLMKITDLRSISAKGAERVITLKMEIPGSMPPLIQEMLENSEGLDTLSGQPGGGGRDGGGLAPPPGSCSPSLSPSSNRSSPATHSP
Summary of the method: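 HepG2, transient cis-reporter transfection, 24 h exposure. mRNA readout: RT-PCR, FAM label, HpaI cut, capillary electrophoresis. DMSO baseline, gain/loss fitting.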

[10] = target: Transcription factor E2F1 (Homo sapiens) (UniProt Q01094); assay: ATG_E2F_CIS: Attagene CIS-FACTORIAL HepG2 Assay for human E2F Transcription Factor 1 (AID 2282935); conditions: HepG2 Attagene cis-reporter, E2F reporter RNA transcripts; actives raise or lower the signal
Chain of Transcription factor E2F1 (Homo sapiens) (Q01094 whole entry, looked up): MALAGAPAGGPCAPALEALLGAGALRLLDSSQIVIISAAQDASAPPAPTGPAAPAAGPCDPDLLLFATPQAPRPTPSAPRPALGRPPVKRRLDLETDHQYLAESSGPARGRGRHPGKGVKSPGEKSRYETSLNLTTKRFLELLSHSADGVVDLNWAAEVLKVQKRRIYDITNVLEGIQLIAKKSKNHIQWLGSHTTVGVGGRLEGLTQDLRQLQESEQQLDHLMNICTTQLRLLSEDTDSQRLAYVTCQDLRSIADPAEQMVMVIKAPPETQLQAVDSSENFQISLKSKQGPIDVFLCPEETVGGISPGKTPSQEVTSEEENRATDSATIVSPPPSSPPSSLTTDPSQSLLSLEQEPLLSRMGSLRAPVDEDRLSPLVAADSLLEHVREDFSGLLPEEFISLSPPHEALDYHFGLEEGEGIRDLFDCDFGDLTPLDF
Summary of the method: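 Total RNA from 24 h-treated, reporter-transfected HepG2 cells undergoes DNase I treatment, oligo(dT) reverse transcription, PCR and 6-FAM primer extension before capillary electrophoresis.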

[11] = ATG_E_Box_CIS: Attagene CIS-FACTORIAL HepG2 Assay for human Enhancer Box (E-box) (AID 2282936); conditions: HepG2 E-box cis-reporter transcription, actives raise or lower the signal
Summary of the method: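 DMSO served as negative control and baseline for bidirectional fitting. Human hepatoma HepG2 cells, transiently transfected with cis-reporter constructs, were dosed 24 h; reporter mRNA read by RT-PCR and capillary electrophoresis.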

[12] = ATG_M_61_CIS: Attagene CIS-FACTORIAL HepG2 Assay for M61 Transcription Factor (Internal Marker) (AID 2282937); conditions: HepG2 Attagene CIS-FACTORIAL M61 internal marker reporter; actives raise or lower the signal
Summary of the method: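 This endpoint serves as an internal background control within a multiplexed HepG2 cis-reporter panel. Cells are exposed for 24 h; reporter mRNA is amplified, fluorescently labelled and sized by capillary electrophoresis, with DMSO as negative control.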

[13] = ATG_EGR_CIS: Attagene CIS-FACTORIAL HepG2 Assay for human Early Growth Response 1 (EGR1) (AID 2282938); conditions: HepG2 Attagene CIS-FACTORIAL EGR reporter mRNA; actives raise or lower the signal
Summary of the method: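 HepG2, transient MRTU transfection (cis promoters), 24 h compound. RNA → RT (oligo-dT) → PCR → 6-FAM labelling → HpaI cut → CE fluorescence. Bidirectional fit, DMSO baseline.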

[14] = ATG_M_19_CIS: Attagene CIS-FACTORIAL HepG2 Assay for M19 Transcription Factor (Internal Marker) (AID 2282939); conditions: HepG2 Attagene CIS-FACTORIAL M19 internal marker reporter; actives raise or lower the signal
Summary of the method: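 Chemical-treated HepG2 (24 h) with MRTU constructs; reporter transcripts detected by fluorescent RT-PCR fragment analysis on capillary electrophoresis. Internal background marker, DMSO as baseline.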

[15] = ATG_ERE_CIS: Attagene CIS-FACTORIAL HepG2 Assay for Estrogen Response Element (ERE) (AID 2282940); conditions: HepG2 ERE cis-reporter, Attagene RNA transcript; actives raise or lower the signal
Summary of the method: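 Human liver cells (HepG2) bearing transiently transfected, promoter-regulated reporter units were exposed 24 h. Reporter mRNA induction was detected by capillary electrophoresis of labelled RT-PCR products and fitted bidirectionally to DMSO.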

[16] = ATG_Ets_CIS: Attagene CIS-FACTORIAL HepG2 Assay for human Erythroblast Transformation Specific (ETS) (AID 2282941); conditions: HepG2 ETS cis-reporter transcription, actives raise or lower the signal
Summary of the method: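 Steps: transfect HepG2 with multiple reporter units; treat compound 24 h; isolate RNA, DNase-treat, reverse-transcribe; PCR-amplify, label with 6-FAM, digest with HpaI; separate by capillary electrophoresis. Activity fitted both directions versus DMSO.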

[17] = target: Hepatocyte nuclear factor 3-beta (Homo sapiens) (UniProt Q9Y261); assay: ATG_FoxA2_CIS: Attagene CIS-FACTORIAL HepG2 Assay for human Forkhead box A2 (FOXA2) (AID 2282942); conditions: HepG2 cis-reporter transcription factor activity, 24 h; actives raise or lower the signal
Chain of Hepatocyte nuclear factor 3-beta (Homo sapiens) (Q9Y261 whole entry, looked up): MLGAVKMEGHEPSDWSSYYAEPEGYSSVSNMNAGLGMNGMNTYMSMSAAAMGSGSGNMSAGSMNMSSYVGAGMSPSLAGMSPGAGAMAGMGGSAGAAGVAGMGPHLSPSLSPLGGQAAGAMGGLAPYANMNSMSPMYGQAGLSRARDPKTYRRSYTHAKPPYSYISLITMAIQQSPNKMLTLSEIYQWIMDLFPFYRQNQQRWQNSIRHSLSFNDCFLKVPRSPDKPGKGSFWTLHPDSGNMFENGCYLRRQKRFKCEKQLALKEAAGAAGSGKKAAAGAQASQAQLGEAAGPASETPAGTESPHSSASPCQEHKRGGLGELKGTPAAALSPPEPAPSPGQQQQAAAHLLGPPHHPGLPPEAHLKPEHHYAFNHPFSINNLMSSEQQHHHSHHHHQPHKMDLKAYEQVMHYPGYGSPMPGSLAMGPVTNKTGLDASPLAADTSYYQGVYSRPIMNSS
Summary of the method: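 Cells: HepG2, transient multiplex reporter transfection. Exposure 24 h. Detection: reporter-specific RT-PCR, fluorescent labelling, restriction digest, capillary electrophoresis. Analysis: bidirectional curve fit, DMSO as negative control.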

[18] = ATG_GATA_CIS: Attagene CIS-FACTORIAL HepG2 Assay for human GATA Binding Protein (AID 2282944); conditions: HepG2 GATA cis-element reporter, Attagene multiplex mRNA; actives raise or lower the signal
Summary of the method: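 Transfected cis-reporter HepG2 cells were treated with chemicals for 24 hours. Total RNA was then converted to cDNA, amplified with reporter-specific primers and analysed by fluorescent capillary electrophoresis, using DMSO-treated wells as baseline.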

[19] = ATG_GLI_CIS: Attagene CIS-FACTORIAL HepG2 Assay for human Zinc Finger Protein GLI1 (AID 2282945); conditions: HepG2, Attagene cis-factorial reporter mRNA, GLI element; actives raise or lower the signal
Summary of the method: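 Bidirectional curve fits relative to DMSO, using reporter mRNA levels from RT-PCR plus capillary electrophoresis. Cells were HepG2 transiently carrying cis-regulated reporter constructs, harvested 24 h after dosing.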

[20] = ATG_FoxO_CIS: Attagene CIS-FACTORIAL HepG2 Assay for human Forkhead box O (FoxO) (AID 2282943); conditions: HepG2 Attagene cis-reporter, FoxO element, mRNA; actives raise or lower the signal
Summary of the method: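 Human hepatoma HepG2 cells carry transiently introduced reporter transcription units controlled by cis promoter elements. Chemical treatment lasted 24 h, and mRNA signal was compared with DMSO.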

Measured: AC50

CCO[Si](CCCNC(N)=O)(OCC)OCC
not listed: [20]
inactive: all other assays above

CC(C)(C)c1csc(-c2cc3cc(OCc4ccccc4CC(=O)O)ccc3o2)n1
active: [1] 54.3 µM | [3] 33.4 µM | [4] 4.56 µM | [6] 33.4 µM | [8] 57.6 µM | [13] 14.4 µM
inactive: all other assays above

CN1C(=O)N(c2ccccc2Br)Cc2cnc(Nc3ccc4c(c3)OCC(CO)O4)nc21 (configuration not stated)
active: [1] 5.78 µM | [2] 2.61 µM | [4] 27.1 µM | [6] 4.77 µM | [13] 12.2 µM
not listed: [7] | [18] | [20]
inactive: all other assays above

Cc1occc1C(=O)Nc1ccc(C(=O)N2CCC(F)(F)/C(=C\C(=O)N3CCC(N4CCCCC4)CC3)c3ccccc32)cc1
active: [4] 50.3 µM | [5] 12.3 µM | [8] 13.2 µM | [11] 27.4 µM | [13] 34.5 µM | [16] 55.9 µM | [17] 34.5 µM
not listed: [18] | [20]
inactive: all other assays above

CCCCCCCCCCCCO
not listed: [7] | [18]
inactive: all other assays above

CC/C(=C(/CC)c1ccc(O)cc1)c1ccc(O)cc1
active: [1] 15.9 µM | [3] 18 µM and 15.4 µM | [4] 7.89 µM [middle of 4 runs] | [6] 13.8 µM and 11.1 µM and 14.4 µM
inactive: [1] | [2] | [3] | [4] | [6] | [8] | [10] | [11] | [12] | [13] | [14] | [16] | [17] | [20] | [18] | [19]

Source: PubChem BioAssay (EPA / NIEHS)
